Eleven compounds from PubChem BioAssay can be followed below.

Several values for one entry are separate records, joined by “and”; a condition that tells them apart may be missing. Equal entries are not always repeated. For some assays here: Results with a measured potency or affinity are listed apart. Activity calls are given as the source filed them.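 Rule for the calls, unless noted: active = compounds whose cell count with miR-34 switched on is under 0.7 times the count with it off; inactive = the rest.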

What is called inhibition is the share of the control response that was lost under treatment. By viability is commonly meant a read-out of living cells in per cent, often relative to untreated cells.

Assay [1] can be described thus: polyglutamine-triggered caspase-3 activation inhibitors, cell-based (AID 1583). The conditions noted are these: polyglutamine-induced caspase-3 activation, cell assay; stronger effect = higher value;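 tested at 10 µM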.
Assay [2] can be described thus: suppressors of polyQ aggregation in yeast, 75Q-TubU reporter (AID 1593). The conditions noted are these: Yeast 75Q polyglutamine aggregation reporter.
A short description of assay [3]: rescue of polyQ-huntingtin neuronal dysfunction in worms, whole organism, C. elegans mechanosensory neurons, N-terminal huntingtin (AID 1599). The conditions noted are these: touch response, stronger effect = higher value.
Assay [4] can be described thus: inhibitors of mitochondrial cytochrome c release, biochemical, purified mitochondria (AID 1603).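 Note: mouse liver mitochondria challenged with calcium chloride; signal normalized to the plate average as 100%.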 The conditions noted are these: stronger effect = lower value.
The nature of assay [5]: inhibitors of polyQ protein aggregation (AID 1604). The conditions noted are these: polyglutamine-induced protein aggregation inhibition assay; stronger effect = higher value; tested at 2.5 µM.
Assay [6] can be described thus: enhancers of glutamate uptake in motor neurons, MN-1 cell line (AID 1612).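 Note: tested at 1 µM final; 0% = mean of DMSO vehicle wells on each plate; positive means more glutamate uptake than control and negative means less.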 Particulars: MN-1 motor neuron cells, stronger effect = higher value.
Assay [7] is described as follows: reducers of polyQ inclusions in PC12 cells, cell-based, NGF-treated PC12, GFPQ80 (AID 1614).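 Note: lower means fewer inclusions and 0 means no inclusions at all.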 Particulars: PC12 NGF-treated GFP-polyQ80 inclusion reduction.
Assay [8] can be described thus: suppressors of polyglutamine aggregation in yeast, 75Q-TubH (AID 1616). Particulars: S. cerevisiae 75Q-TubH polyglutamine aggregation suppression; stronger effect = higher value.
Assay [9] can be described thus: hESC survival regulators, cell-based (AID 493140; call rule not given here;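 note: cells exposed to compounds for four days before counting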). Particulars: human embryonic stem cell survival screen; stronger effect = higher value.
A short description of assay [10]: liver-stage malaria parasite growth inhibition, primary screen, cell-based, HepG2, luciferase luminescence, HepG2 viability (AID 624349; in the data active = parasite load remaining mostly below about 12%, no sharp cut-off; inactive = mostly above about 10%;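 note: 100% = mean of DMSO negative control wells on the same plate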). The conditions noted are these: P. berghei liver stage in HepG2, luciferase luminescence, concentration not given here; parasite load remaining: stronger effect = lower value; viability: measured here: HepG2 viability without parasites.
Assay [11] can be described thus: sensitizers of A549 cells to miR-34 induction, primary screen, imaging, A549 dox-inducible miR-34, nuclei and caspase counts (AID 1347080). The conditions noted are these: A549 miR-34 inducible, Hoechst nuclei count, 48 h.
Assay [12] is described as follows: viability rescue of complex I mutant cybrids, primary screen, cell-based, galactose medium, ATP luminescence (AID 1645843;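 active = z-score of at least 1.8 in each of two replicates, scored against plate mean and spread of sample wells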;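 note: positive z means more ATP and so rescue of galactose-driven cybrid death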). Particulars: complex I mutant cybrid cells, 72 h, stronger effect = higher value.
Setting [13] is: stronger effect = lower value, cell number ratio, induced over uninduced.
[14] abbreviates: measured here: relative caspase fold change +Dox/-Dox.
Where [15] appears, read: measured here: total cells with miR-34 induction, stronger effect = lower value.
Where [16] appears, read: measured here: total cells without miR-34 induction.

For the compound `CC1(C)S[C@@H]2[C@H](NC(=O)[C@H](NC(=O)N3CCNC3=O)c3ccccc3)C(=O)N2C1C(=O)O` (stereo not given in full), the inhibition in assay [1] was 10.9%. Moreover, the score in assay [2] is 1.31. The rescue above control in [3] was -2.48. Moreover, the cytochrome c release ratio in assay [4] came to 1.14. The inhibition of aggregation in assay [5] was 54.5%. Also, in assay [6], the glutamate uptake change was 7.74%. This compound showed an inclusion score in assay [7] of 2. The compound also returned an aggregation suppression score in assay [8] of 1.29. In addition, in assay [9], the survival is 4.75 (inactive). Moreover, the parasite load remaining in assay [10] was 188% (inactive) and 42.9% (inactive). For the same compound, in [10], the viability was 87.9% and 114%. Besides, the fold change was 0.882 (inactive) in [11] (setting [13]) and 3.93 in assay [11] (setting [14]). The cell count in assay [11] (setting [15]) was 12000; in assay [11] (setting [16]), 13600.

Turning to `OCC1OC(n2cnc3c(NC4CCCC4O)ncnc32)C(O)C1O` (stereo not given), the fold change in [11] (setting [13]) is 0.907 (inactive); in [11] (setting [14]) it was 0.906. Also, the cell count is 9400 in assay [11] (setting [15]) and 10400 in assay [11] (setting [16]). Further, the z-score in [12] is 0.73 (inactive).

In the case of `C[C@]12CC(O)C3C(CCC4=CC(=O)CC[C@@]43C)C1CCC2C(=O)CO` (stereo not given in full), the fold change was 0.859 (inactive) in assay [11] (setting [13]) and 2.3 in assay [11] (setting [14]). Besides, the cell count was 7080 in [11] (setting [15]) and 8240 in assay [11] (setting [16]). Besides, the z-score in [12] was 0.21 (inactive).

Regarding `C#C[C@]1(O)CCC2C3CCC4=CC(=O)CCC4C3CC[C@@]21CC` (stereo not given in full), the fold change is 0.905 (inactive) in assay [11] (setting [13]) and 1.25 in assay [11] (setting [14]). Besides, the cell count in assay [11] (setting [15]) turned out to be 8490; in [11] (setting [16]), 9390. The z-score in [12] was 0.65 (inactive).

With `NC(C(=O)NC1C(=O)N2C(C(=O)O)=C(Cl)CSC12)c1ccccc1` (stereo not given), the fold change is 1.39 (inactive) in assay [11] (setting [13]) and 0.686 in assay [11] (setting [14]). Also, the cell count in [11] (setting [15]) came to 9470; in assay [11] (setting [16]) it was 6800. For the same compound, the z-score in assay [12] was 0.295 (inactive).

With `OCC1OC(n2cnc3c(NC4CCCC4)nc(Cl)nc32)C(O)C1O` (stereo not given), the fold change was 0.88 (inactive) in assay [11] (setting [13]) and 1.42 in assay [11] (setting [14]). For the same compound, the cell count came out at 9520 in [11] (setting [15]) and 10800 in assay [11] (setting [16]). Besides, in [12], the z-score was 1.5 (inactive).

For the compound `Nc1ncnc2c1ncn2C1OC(CO)CC1O` (stereo not given), the results for the fold change in assay [11] (setting [13]) and in assay [11] (setting [14]) were 0.896 (inactive) and 2.91, respectively. For the same compound, the cell count came out at 8910 in assay [11] (setting [15]) and 9950 in [11] (setting [16]). The z-score in assay [12] is -0.825 (inactive).

Take `Cc1ccsc1C(=CCCN1CCCC(C(=O)O)C1)c1sccc1C` (stereo not given): the fold change in assay [11] (setting [13]) was 0.928 (inactive); in assay [11] (setting [14]) it was 1.05. The cell count in assay [11] (setting [15]) amounted to 8550; in assay [11] (setting [16]) it was 9210. For the same compound, in [12], the z-score is 1.02 (inactive).

In the case of `CC(C)(C)C(O)C=Cc1ccc2c(c1)OCO2` (stereo not given), the fold change in assay [11] (setting [13]) was 1.46 (inactive); in assay [11] (setting [14]), 0.768. For the same compound, the results for the cell count in assay [11] (setting [15]) and in assay [11] (setting [16]) were 8470 and 5780, respectively. In addition, in assay [12], the z-score was -0.12 (inactive).

`CC[C@]1(O)CC2CN(CCc3c([nH]c4ccccc34)[C@@](C(=O)OC)(c3cc4c(cc3OC)N(C)C3[C@@](O)(C(N)=O)C(O)[C@]5(CC)C=CCN6CC[C@]43C65)C2)C1` (stereo not given in full): the values for the fold change in assay [11] (setting [13]) and in [11] (setting [14]) were 0.722 (inactive) and 1.09, respectively. The cell count was determined as 1070 in assay [11] (setting [15]) and 1480 in [11] (setting [16]). In addition, the z-score in [12] was -1.19 (inactive).

Turning to `CC(C)(C)NC(=O)C1CC2CCCCC2CN1CC(O)C(Cc1ccccc1)NC(=O)C(CC(N)=O)NC(=O)c1ccc2ccccc2n1` (stereo not given), the fold change in [11] (setting [13]) was 1.12 (inactive); in [11] (setting [14]), 1.27. The cell count in assay [11] (setting [15]) was 4860; in [11] (setting [16]), 4350. In addition, in [12], the z-score was -1.52 (inactive).
